# Values without a mark were called inactive. Active and inactive are the calls of the source.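 How the source made its calls: active means normalized viability below 100% at a tested concentration; inactive means the rest.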
# Assay: ovarian cancer cell viability with rucaparib, profiling panel, oncology-focused library, rucaparib conditional (AID 1508598)
# Conditions: patient-derived ovarian cancer cells, CellTiter-Glo viability, 144 h, stronger effect = lower value
# [1] = at 0.000305 µM, OCI-C5x cells, with rucaparib 10 µM, 100% = cells with rucaparib alone
# [2] = at 0.000305 µM, OCI-C5x cells, without rucaparib
# [3] = at 0.000305 µM, OCI-P5x cells, with rucaparib 20 µM, 100% = cells with rucaparib alone
# [4] = at 0.000305 µM, OCI-P5x cells, without rucaparib
# [5] = at 0.00122 µM, OCI-C5x cells, with rucaparib 10 µM, 100% = cells with rucaparib alone
# [6] = at 0.00122 µM, OCI-C5x cells, without rucaparib
# [7] = at 0.00122 µM, OCI-P5x cells, with rucaparib 20 µM, 100% = cells with rucaparib alone
# [8] = at 0.00122 µM, OCI-P5x cells, without rucaparib
# [9] = at 0.00488 µM, OCI-C5x cells, with rucaparib 10 µM, 100% = cells with rucaparib alone
# [10] = at 0.00488 µM, OCI-C5x cells, without rucaparib
# [11] = at 0.00488 µM, OCI-P5x cells, with rucaparib 20 µM, 100% = cells with rucaparib alone
# [12] = at 0.00488 µM, OCI-P5x cells, without rucaparib
# [13] = at 0.0195 µM, OCI-C5x cells, with rucaparib 10 µM, 100% = cells with rucaparib alone
# [14] = at 0.0195 µM, OCI-C5x cells, without rucaparib
# [15] = at 0.0195 µM, OCI-P5x cells, with rucaparib 20 µM, 100% = cells with rucaparib alone
# [16] = at 0.0195 µM, OCI-P5x cells, without rucaparib
# [17] = at 0.0781 µM, OCI-C5x cells, with rucaparib 10 µM, 100% = cells with rucaparib alone
# [18] = at 0.0781 µM, OCI-C5x cells, without rucaparib
# [19] = at 0.0781 µM, OCI-P5x cells, with rucaparib 20 µM, 100% = cells with rucaparib alone
# [20] = at 0.0781 µM, OCI-P5x cells, without rucaparib
# [21] = at 0.313 µM, OCI-C5x cells, with rucaparib 10 µM, 100% = cells with rucaparib alone
# [22] = at 0.313 µM, OCI-C5x cells, without rucaparib
# [23] = at 0.313 µM, OCI-P5x cells, with rucaparib 20 µM, 100% = cells with rucaparib alone
# [24] = at 0.313 µM, OCI-P5x cells, without rucaparib
# [25] = at 1.25 µM, OCI-C5x cells, with rucaparib 10 µM, 100% = cells with rucaparib alone
# [26] = at 1.25 µM, OCI-C5x cells, without rucaparib
# [27] = at 1.25 µM, OCI-P5x cells, with rucaparib 20 µM, 100% = cells with rucaparib alone
# [28] = at 1.25 µM, OCI-P5x cells, without rucaparib
# [29] = at 5 µM, OCI-C5x cells, with rucaparib 10 µM, 100% = cells with rucaparib alone
# [30] = at 5 µM, OCI-C5x cells, without rucaparib
# [31] = at 5 µM, OCI-P5x cells, with rucaparib 20 µM, 100% = cells with rucaparib alone
# [32] = at 5 µM, OCI-P5x cells, without rucaparib
smiles,measurement,setting,value
Cc1[nH]c(C=C2C(=O)Nc3ccc(S(=O)(=O)Cc4c(Cl)cccc4Cl)cc32)c(C)c1C(=O)N1CCC[C@@H]1CN1CCCC1,viability,[1],124%
same,viability,[2],124%
same,viability,[3],74% (active)
same,viability,[4],47.4% (active)
same,viability,[5],122%
same,viability,[6],115%
same,viability,[7],87.5% (active)
same,viability,[8],57.1% (active)
same,viability,[9],116%
same,viability,[10],121%
same,viability,[11],105%
same,viability,[12],101%
same,viability,[13],107%
same,viability,[14],111%
same,viability,[15],93.6% (active)
same,viability,[16],91.6% (active)
same,viability,[17],106%
same,viability,[18],113%
same,viability,[19],96% (active)
same,viability,[20],89.5% (active)
same,viability,[21],123%
same,viability,[22],110%
same,viability,[23],93% (active)
same,viability,[24],94.4% (active)
same,viability,[25],122%
same,viability,[26],136%
same,viability,[27],90.6% (active)
same,viability,[28],87% (active)
same,viability,[29],109%
same,viability,[30],116%
same,viability,[31],1.25% (active)
same,viability,[32],52.5% (active)
CO[C@H]1C[C@@H]2CC[C@@H](C)[C@@](O)(O2)C(=O)C(=O)N2CCCC[C@H]2C(=O)O[C@H]([C@@H](C)C[C@@H]2CC[C@@H](OCCO)[C@H](OC)C2)CC(=O)[C@H](C)/C=C(\C)[C@H](O)[C@@H](OC)C(=O)[C@H](C)C[C@H](C)/C=C/C=C/C=C/1C,viability,[1],103%
same,viability,[2],135%
same,viability,[3],91.8% (active)
same,viability,[4],83.4% (active)
same,viability,[5],106%
same,viability,[6],120%
same,viability,[7],88% (active)
same,viability,[8],74.1% (active)
same,viability,[9],120%
same,viability,[10],115%
same,viability,[11],85% (active)
same,viability,[12],72.9% (active)
same,viability,[13],115%
same,viability,[14],112%
same,viability,[15],79.5% (active)
same,viability,[16],72.3% (active)
same,viability,[17],111%
same,viability,[18],119%
same,viability,[19],86.3% (active)
same,viability,[20],73.1% (active)
same,viability,[21],110%
same,viability,[22],111%
same,viability,[23],88% (active)
same,viability,[24],67.8% (active)
same,viability,[25],115%
same,viability,[26],103%
same,viability,[27],73.4% (active)
same,viability,[28],60.4% (active)
same,viability,[29],123%
same,viability,[30],120%
same,viability,[31],69.5% (active)
same,viability,[32],59.4% (active)
C[C@]12CC[C@H]3c4ccc(O)cc4CC[C@H]3[C@@H]1CC[C@H]2O,viability,[1],95.7% (active)
same,viability,[2],130%
same,viability,[3],103%
same,viability,[4],110%
same,viability,[5],105%
same,viability,[6],111%
same,viability,[7],101%
same,viability,[8],116%
same,viability,[9],109%
same,viability,[10],124%
same,viability,[11],104%
same,viability,[12],112%
same,viability,[13],99.5% (active)
same,viability,[14],115%
same,viability,[15],109%
same,viability,[16],112%
same,viability,[17],100%
same,viability,[18],119%
same,viability,[19],108%
same,viability,[20],109%
same,viability,[21],108%
same,viability,[22],118%
same,viability,[23],100%
same,viability,[24],114%
same,viability,[25],100%
same,viability,[26],124%
same,viability,[27],110%
same,viability,[28],113%
same,viability,[29],81% (active)
same,viability,[30],94.8% (active)
same,viability,[31],107%
same,viability,[32],110%
CC(=O)O[C@H]1C(=O)[C@@]2(C)C([C@H](OC(=O)c3ccccc3)[C@]3(O)C[C@H](OC(=O)[C@H](O)[C@@H](NC(=O)c4ccccc4)c4ccccc4)C(C)=C1C3(C)C)[C@]1(OC(C)=O)CO[C@@H]1C[C@H]2O (stereo partly drawn),viability,[1],112%
same,viability,[2],129%
same,viability,[3],125%
same,viability,[4],125%
same,viability,[5],114%
same,viability,[6],121%
same,viability,[7],119%
same,viability,[8],123%
same,viability,[9],75.3% (active)
same,viability,[10],71.2% (active)
same,viability,[11],97.9% (active)
same,viability,[12],39.8% (active)
same,viability,[13],37% (active)
same,viability,[14],35.9% (active)
same,viability,[15],63.2% (active)
same,viability,[16],16.9% (active)
same,viability,[17],34.2% (active)
same,viability,[18],30.2% (active)
same,viability,[19],64.9% (active)
same,viability,[20],17.4% (active)
same,viability,[21],36.2% (active)
same,viability,[22],29.8% (active)
same,viability,[23],57.9% (active)
same,viability,[24],18.2% (active)
same,viability,[25],30% (active)
same,viability,[26],32.8% (active)
same,viability,[27],56.9% (active)
same,viability,[28],18.7% (active)
same,viability,[29],24.5% (active)
same,viability,[30],24.4% (active)
same,viability,[31],34.2% (active)
same,viability,[32],17% (active)

# From PubChem BioAssay
